Assay outcomes deposited in PubChem BioAssay by Broad Institute.
aSyn UTR act – Activators via SNCA 5'UTR binding, MLPCN; alpha-synuclein 5'UTR reporter, activators screen; activity score, % (tested at 7.5 µM), hits read low; actives 7.1% (n = 300,000); AID 1814; in the data active = activity score below about -60%
An asterisk follows results filed as active. A selection follows.

SMILES | aSyn UTR act
O=CC1=C(c2ccccc2)Oc2ccccc2O1 | -61.8*
O=C(CSc1ccc(F)cc1)Nc1ccccc1Br | -74.5*
CC(C)c1nc2sc3c(NCc4ccco4)ncnc3c2c2c1COC(C)(C)C2 | 71.0
Cc1ccc2nc(=O)c(NNc3ccccc3)cnc2c1 | -217.6*
C/C(=N\NC(=O)c1cc(Br)ccc1O)c1cccs1 | -110.8*
CCN1/C(=C2\OC(=S)N(C)C2=O)Sc2ccccc21 | -129.4*
Cc1cccc(NC(=O)NCc2ccc3c(c2)OCO3)c1 | -67.0*
CCn1cc(/C=C/C(=O)c2ccc(O)cc2)c(C)n1 | -105.0*
O=C(NC(=S)NC1CCCCC1)c1ccc(F)cc1 | -162.3*
CCCc1nnc(NC(=O)c2cccc(OC)c2)s1 | -91.4*
NCCCn1c(C(=O)c2ccc(Cl)cc2)c2ccc([N+](=O)[O-])cc2[n+]1[O-] | 60.1
Cc1nnc(NC(=O)c2oc3ccccc3c2C)s1 | -83.4*
Clc1ccccc1/C=C/c1ccnc2ccccc12 | -109.2*
COc1ccccc1Nc1nc2c(s1)CCC2 | -68.2*
COc1ccc(-c2nc(-c3cccc(C)c3)no2)cc1OC | -200.3*
COc1cc(C(=O)OCC#N)ccc1OCc1c(C)noc1C | -66.4*
O=c1c2c3c(sc2nc2n1CCCCC2)CCCCC3 | -152.5*
CN(c1cccc(NC(=O)Nc2cccc(Cl)c2)c1)S(C)(=O)=O | -91.6*
Cn1cccc1/C=C1\CCC/C(=C\c2cccn2C)C1=O | -153.8*
COC(=O)/C(=C/Nc1cccc2ccccc12)[N+](=O)[O-] | -68.3*
CCn1nnc(NC(=O)c2sc3ccccc3c2Cl)n1 | -82.5*
N#Cc1cc2c(nc1SCC(=O)Nc1sc3c(c1C#N)CCC3)CCCCC2 | -122.1*
Cc1cnc(C(=O)Nc2ccc(N3CCCCC3)cc2)cn1 | -134.8*
O=C(Nc1ccccc1F)n1ncc2cc(Cl)ccc21 | -73.3*
O=Cc1c(NCc2ccco2)nc2ccccn2c1=O | -89.4*
SMILES | aSyn UTR act
Fc1ccc(N2CCN(c3cnc4ccccc4n3)CC2)cc1 | -251.3*
NC(=O)Cn1nnc(-c2ccc(NC(=O)c3ccc(F)cc3)cc2)n1 | -72.8*
CC(=O)c1cc(NC(=O)c2ccc(C)cc2)c(=O)oc1C | -116.7*
CSc1nsc(N/N=C/c2ccc3c(c2)OCO3)c1C#N | -230.7*
COc1ccccc1-n1cc2c([N+](=O)[O-])cc([N+](=O)[O-])cc2n1 | -69.2*
N#CC1CC(c2ccccc2)Nc2cc(Cl)ccc2N1 (stereo not drawn) | -330.8*
Cc1ccccc1/C=C\c1nc2ccccc2c(=O)[nH]1 | -142.2*
Clc1ccccc1-c1nnc(-c2cccnc2)o1 | -139.3*
COc1ccc(OC)c(-c2cc(C(=O)NCc3ccco3)no2)c1 | -69.3*
O=C(Nc1cnc2ccccc2c1)c1cccnc1 | -101.0*
CCOc1ccccc1-c1nn2c(Cc3ccccc3)nnc2s1 | -65.8*
CN(Cc1cccs1)C(=O)Cc1csc(-c2ccccc2)n1 | -115.8*
Cc1ccc(NC(=O)CSc2nnc(-c3ccccc3C)o2)cc1C | -88.7*
Fc1ccccc1CSc1nnc(-c2cccs2)o1 | -127.8*
CN(C)CC(C(=O)c1ccccc1)c1ccccc1 (stereo not drawn) | -170.8*
Cc1cc2c([nH]c3ccccc32)c2c1OC(C)(C)C=C2 | -204.0*
COC(=O)c1ccc(COC(=O)c2nn(C)c(=O)c3ccccc23)cc1 | -64.3*
COc1ccc(C(=O)c2cc3cccc(OC)c3o2)cc1 | -161.5*
COC(=O)c1cnc(SCc2ccc(C)cc2)n1C | -81.4*
Cc1nn(C)cc1C(=O)NNC(=S)Nc1ccccc1 | -110.3*
NNc1nc2ccccc2c(=O)n1Cc1ccccc1 | -132.7*
O=C(Nc1ccccc1)c1cc2ccccc2c(=O)s1 | -209.4*
O=c1[nH]c(COc2ccc(Cl)cc2Cl)nc2ccccc12 | -188.9*
O=C(N/N=C/c1ccc(Cl)cc1)c1sccc1OCc1ccc(F)cc1 | 72.5
O=C(O)CCC(=O)Nc1sc2c(c1C(=O)Nc1ccccc1)CCCCC2 | -78.4*
SMILES | aSyn UTR act
O=C(Nc1nc2c(s1)CCCC2)c1cccnc1 | -163.9*
COc1ccc(OCc2cc(C(=O)N(Cc3nccn3C)C(C)C)no2)c2ccccc12 | -70.1*
CCOC(=O)c1sc(NC(=S)NC(=O)C2CC2)cc1C | -84.6*
N#CCSc1ccc2nc(-c3ccccc3)cn2n1 | -103.7*
CCCc1ccc(OCc2nc(-c3ccc(NC(=O)c4cccs4)cc3)no2)cc1 | -169.1*
COc1cc2ccccc2cc1C(=O)Nc1ccc(O)cc1 | -137.8*
Cc1ccc(C(=O)Nc2nc3ccccc3[nH]2)cc1 | 68.1
NC(=O)c1oc2ccccc2c1NC(=O)c1nc2ccccc2s1 | -120.7*
Cc1cc(N2CCN(C)CC2)nc2ccc(NC(=O)c3ccccc3F)cc12 | -123.0*
Cc1ccnc(NC(=O)c2ccc(Br)s2)c1 | -114.7*
O=C(CSc1nc2ccccc2n1S(=O)(=O)c1ccccc1)N1CCCCC1 | -99.5*
N#Cc1ccccc1OCc1nnc(-c2ccccc2Br)o1 | -178.2*
CCCCCCCCCCn1c2c(c(=N)c3c1CCC3)CCC2 | 71.2
